An excerpt weighted towards active compounds, which were near 2.2% of everything screened.
Platelet DG rel = inhibitors of platelet dense granule secretion, primary screen, cell-based, MLPCN, human platelets; actives 0.22% (n = 300,000); inhibition, %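 (compounds screened at 7.5 µM in platelet-rich plasma)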; human platelet-rich plasma, SFLLRN dense granule ATP release, luminescence;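 active = mean replicate score, as percent of positive control, at or above 50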
CHT PAM = CHT positive allosteric modulators, primary screen, cell-based, membrane potential dye, choline EC20; AID 488977, 2010; B-score at 10 µM; actives 0.49% (n = 310,000); CHT-expressing cells; stronger effect = higher value; LV-AA mutant CHT in HEK293 cells;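 active = initial fluorescence not abnormally high and integrated response B-score, plate-corrected, over 3 SD above library mean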
Target sequence (Q9GZV3 whole entry, looked up): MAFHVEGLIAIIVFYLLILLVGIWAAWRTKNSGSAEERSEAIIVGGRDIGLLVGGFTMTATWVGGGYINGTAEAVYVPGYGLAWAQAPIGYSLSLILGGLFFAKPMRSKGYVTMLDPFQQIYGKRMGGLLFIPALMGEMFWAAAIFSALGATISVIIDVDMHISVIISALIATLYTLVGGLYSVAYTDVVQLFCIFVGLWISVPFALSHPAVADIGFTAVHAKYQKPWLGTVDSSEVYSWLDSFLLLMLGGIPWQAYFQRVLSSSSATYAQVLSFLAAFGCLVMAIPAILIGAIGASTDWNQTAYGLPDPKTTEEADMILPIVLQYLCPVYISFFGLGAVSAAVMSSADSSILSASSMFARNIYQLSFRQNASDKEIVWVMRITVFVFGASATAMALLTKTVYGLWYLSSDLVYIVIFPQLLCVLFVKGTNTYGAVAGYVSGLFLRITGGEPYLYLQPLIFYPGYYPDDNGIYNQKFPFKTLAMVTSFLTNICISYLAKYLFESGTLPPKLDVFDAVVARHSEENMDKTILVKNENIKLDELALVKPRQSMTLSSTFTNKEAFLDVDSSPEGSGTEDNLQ
VLA-4 inh = inhibition in human VLA-4 binding assay, primary screen, VLA-4 allosteric modulator project, MLPCN library, flow cytometry, VLA-4 expressing cells; actives 0.2% (n = 330,000); inhibition, % (about 7 µM as worked out from the volumes in the protocol); Integrin alpha-4 (Homo sapiens), P13612; ligand binding flow cytometry; in the data active = inhibition above about 50%
AI-2 QS modul = Vibrio harveyi AI-2 quorum sensing modulators, primary screen, JMH597 strain, luminescence/OD600 ratio; actives 0.4% (n = 300,000); AID 2094, 2009; Vibrio harveyi JMH597 AI-2 luminescence/OD600 ratio, 9 h; stronger effect = lower value; strain lacks LuxN and CqsS sensors; 0 = neutral-control median; activity change, % at 7.5 µM; in the data active = activity change below about -75%, passing the limit was not always enough;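 also: luminescence divided by OD600 gain over 9 h not by final OD600 alone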
HIF activator = HIF pathway transcriptional activators, primary screen, cell-based, U2OS HRE-luciferase, luminescence; activation, % at 7.5 µM (by protocol); U2OS HRE-luciferase reporter; normalized: DMSO 0%, desferrioxamine 100%; actives 0.32% (n = 300,000);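 active = mean activation of at least 10% of the iron chelator positive control signal, with at least half of replicates also reaching 10%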
CHT block = inhibitors of human choline transporter CHT. High affinity choline transporter 1 (Homo sapiens), Q9GZV3. CHT-expressing cells, membrane potential dye, choline response; stronger effect = lower value. B-score at 10 µM. actives 0.86% (n = 310,000);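 active = B-score over 3 SD under the library average, and starting fluorescence ratio not unusually high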;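 also: choline stimulus applied at its EC90 after an EC20 pre-addition; B-score computed on integrated fluorescence ratio after choline addition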
CHT act confirm = CHT activators, confirmation, cell-based, membrane potential dye, duplicate. shares compounds with CHT PAM. CHT-expressing cells, membrane potential dye fluorescence (FDSS); % of choline EC20–EC90 response window; HEK293 expressing CHT LV-AA mutant; choline added at its EC20. activation, % at 10 µM. actives 91% (n = 2,500);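 active = primary screen active, with duplicate mean activation above negative control mean plus 3 SD, cut at about 11% in these data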
HEK293 MP dye = membrane potential response in parental HEK293 cells, counter-screen for CHT activator project, cell-based, membrane potential dye; actives 62% (n = 2,500); ratio readout change at 10 µM, hits read low; shares compounds with CHT PAM; membrane potential dye fluorescence (FDSS); measured after EC20 choline addition;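 active = duplicate-averaged ratio beyond 3 SD from buffer wells, up or down, though filed actives are nearly all decreases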
* = called active by the depositor; i = inactive; . = no result shown.

SMILES	Platelet DG rel	CHT PAM	VLA-4 inh	AI-2 QS modul	HIF activator	CHT block	CHT act confirm	HEK293 MP dye
CCN(CC)CCn1c(NCc2nc3ccccc3n2Cc2ccccc2)nc2ccccc21	0.1	7.72*	6.9	-3.2	-0.6	i	43.6*	i
CN(C)C1=NC[C@H](Cc2ccccc2)N1CCC1CCCC1	.	i	-2.2	.	.	i	27.0*	i
COc1ccc(S(=O)(=O)NCC(=O)N(CC(=O)NCC2CCCO2)Cc2ccc(F)cc2)cc1 (stereo not drawn)	2.6	i	1.7	19.8	-0.1	i	.	.
CC1CCCCN1c1ncnc2ccccc12 (stereo not drawn)	-0.5	i	-4.8	10.0	0.2	i	.	.
CCOC(=O)C1CCCN(C(=O)C2CCC(CNS(=O)(=O)c3ccc(NC(C)=O)cc3)CC2)C1 (stereo not drawn)	-10.8	i	11.1	1.8	-7.2	i	6.0	i
CCN1CCS/C1=C/C=C/C1=[N+](CC)CCS1	3.4	6.9*	-21.7	11.6	0.3	i	45.5*	-31.1*
Cc1ccc(S(=O)(=O)NCc2ccccc2)cc1C(=O)NCCc1ccc(S(N)(=O)=O)cc1	.	.	-1.6	.	.	.	.	.
Cn1cc(CN2CCC(n3nccc3NC(=O)CCOc3ccccc3)CC2)cn1	-33.6	i	-108.4	34.6	-0.2	i	.	.
COc1cc(-c2nc3ccccn3c2NCC2CCCO2)ccc1O (stereo not drawn)	-6.9	i	-1.6	27.5	0.9	i	44.4*	-47.3*
CCOC(=O)C1(CCc2ccccc2)CCN(Cc2cc(OC)c(OC)cc2OC)CC1	-0.2	10.5*	4.5	11.8	-2.5	i	55.9*	i
CCC(C(=O)OCC(=O)N(CC)c1c(N)n(Cc2ccccc2)c(=O)[nH]c1=O)c1ccccc1 (stereo not drawn)	.	.	1.1	.	.	.	.	.
CN(C(=O)CCCN1C(=O)c2ccccc2C1=O)C1CCCCC1	.	.	0.0	.	.	.	.	.
O=C(CSc1nnnn1C1CC1)N1CCN(c2ccccc2F)CC1	.	.	12.4	.	.	.	.	.
COc1ccccc1-n1cnc2cc(NCc3cccs3)ccc21	3.9	6.97*	27.2	-9.5	2.6	i	59.4*	i
O=C(CCC1CCCCC1)NCCN1C2=NC[C@H](Cc3ccccc3)N2C[C@H]1Cc1ccc(O)cc1	-8.0	6.8*	4.3	14.5	0.2	i	40.2*	i
CCOC(=O)CC1COc2ccccc2N1C(=O)c1cccc([N+](=O)[O-])c1 (stereo not drawn)	-1.0	i	-2.5	20.5	0.3	i	.	.
COc1ccccc1C(=O)N1C(CC(=O)Nc2cc(Cl)ccc2C)C(=O)NC2CCCCC21 (stereo not drawn)	4.4	i	3.6	-0.1	-0.2	i	24.5*	i
CCOP(=O)(OCC)C(NCc1ccccc1)c1ccc(Br)cc1 (stereo not drawn)	3.6	i	28.8	16.4	-2.6	i	29.3*	i
COc1ccc(C(=O)NCc2cnn(C)c2)cc1OC1CCN(C(C)C)CC1	-0.3	.	9.0	9.5	-0.5	.	.	.
Cc1cc(C)c(OCC(=O)OCC(=O)N(C)C2CCS(=O)(=O)C2)c(C)c1 (stereo not drawn)	2.9	i	-9.8	6.2	1.1	i	.	.
CCOC(=O)C1(Cc2ccccc2)CCN(CC2CC=CCC2)CC1 (stereo not drawn)	0.3	i	-20.8	8.8	0.1	i	2.4	i
OCC[C@H]1C[C@@H](O)[C@H](O)[C@@]2(CCCCO2)O1	1.9	i	.	20.1	1.4	i	.	.
COc1ccc(NC(=O)c2ccc(S(=O)(=O)N3CCCC3)cc2)cc1OC	.	.	1.1	.	.	.	.	.
CCC[n+]1c(C)sc2c(OC)ccc(OC)c21	-3.3	11.9*	13.8	24.3	0.0	i	47.1*	i
COCCNc1nc(SC)nc2sc3c(c12)CCN(C)C3	2.0	7.14*	-1.7	7.9	-1.1	i	38.3*	-44.4*
SMILES	Platelet DG rel	CHT PAM	VLA-4 inh	AI-2 QS modul	HIF activator	CHT block	CHT act confirm	HEK293 MP dye
OCCCNc1cc(-c2ccccc2)nc2cc(-c3ccc(F)cc3)nn12	-3.9	i	3.5	9.0	0.7	i	.	.
COc1ccc(CNC(=O)C2Cc3cc(S(=O)(=O)N4CCCC4)ccc3N2C(C)=O)c(OC)c1 (stereo not drawn)	1.5	i	-9.3	21.9	0.1	i	.	.
Cc1ccc(CNc2nc(C)nc3sc4c(c23)CCC4)cc1	-7.8	i	0.2	2.7	-0.3	i	.	.
CCCn1c(NCc2ccc3c(c2)OCO3)nc2ccccc21	0.2	i	17.6	-1.1	0.4	i	20.1*	-24.5*
O=C(NCc1ccc2c(c1)OCO2)C1CCC(CNS(=O)(=O)c2cccc3nsnc23)CC1 (stereo not drawn)	26.0	i	-14.8	24.0	0.1	i	.	.
O=C(CSc1ncnc2nc[nH]c12)c1ccc(Cl)cc1	-11.3	i	-21.9	18.4	0.2	i	.	.
CCCC(CCC)C(=O)Nc1ccc2c(c1)N(C(=O)CN1CCN(C)CC1)c1ccccc1CC2	1.4	6.7*	-10.2	16.2	-7.5	i	29.3*	i
C=CCN1C(c2ccc(OCC)cc2)=CS/C1=C(\C#N)c1nnc2n1CCCCC2	7.1	9.18*	-0.4	15.6	0.6	i	26.0*	i
CCN(CC)S(=O)(=O)c1ccc(Cl)c(C(=O)OC2CC(C)OC2=O)c1 (stereo not drawn)	-4.1	i	4.0	6.5	0.0	i	.	.
Cc1c(C(=O)Nc2ccncc2)sc2nc(-c3ccccc3)cn12	16.3	i	0.1	9.3	1.4	i	30.4*	-32.4*
COc1ccc(-n2c(-c3ccccc3)nnc2-c2ccc(Cl)cc2)cc1	-4.8	i	25.4	16.5	-0.2	i	.	.
CCOc1ccc(N(Cc2ccc(OC)cc2)C(=O)c2ccco2)cc1	12.7	i	-0.3	24.3	0.0	i	.	.
CC(Nc1ccnc2cc(Cl)ccc12)c1ccc(S(N)(=O)=O)cc1 (stereo not drawn)	-1.5	i	-11.2	12.7	-0.1	i	35.4*	-46*
CC(C)CCOC(=O)/C(=C/c1ccco1)NC(=O)/C=C/c1ccccc1	-2.0	8.44*	-12.5	8.4	-0.1	i	16.2*	i
N=C(N)N1CCN(Cc2ccccc2)CC1	-1.4	i	0.2	4.8	-0.3	i	.	.

Screens: PubChem, several laboratories
